{"source": "PubChem BioAssay (Tox21)", "note": "“And” between values parts separate entries of the source, which are not always exact repeats. Identical values can stand only once. Inconclusive results are not listed. A call without a number means that no potency is given here. The source made the active and inactive calls. Calls follow the shape of the dose curve; as a rule, active = well fitted cell-killing curve with a large enough effect in the repeat runs; inconclusive = weak or mixed curves, or effect the other way; inactive = flat fitted curve, though single readings scatter. Potency is read from the fitted curve at half-maximal effect."}
{"assay": "qHTS assay to identify small molecule agonists of the androgen receptor (AR) signaling pathway in the presence of an antagonist - cell viability counter screen (AID 1259379); also: nearly all actives have a fitted effect of over 25% in size", "conditions": "MDA-kb2 viability, CellTiter-Fluor, 16 h; series mostly up to 92.4 µM", "description": "National Center for Advancing Translational Sciences [NCATS]\nNIH Chemical Genomics Center [NCGC]\nU.S. Environmental Protection Agency [EPA]\nNational Institutes of Environmental Health Sciences [NIEHS]\nNational Toxicology Program [NTP]\nU.S. Food and Drug Administration [FDA]\nAndrogen receptor (AR) is an important member of nuclear receptor family. Its signaling plays a critical role in AR-dependent prostate cancer and other androgen related diseases. Considerable attention has been given in the past decades to develop methods to study and screen for the environmental chemicals that have the potential to interfere with metabolic homeostasis, reproduction, developmental and behavioral functions. Therefore AR binding assay for screening against androgen agonists and antagonists can be used to identify potential endocrine disruptors.\nMDA-kb2 cells (from ATCC, deposited by Wilson et al.) are human breast carcinoma cells that were stably transfected with a luciferase reporter gene under control of the MMTV promoter that contains response elements for both androgen receptor (AR) and glucocorticoid receptor (GR). This particular screening for measuring luciferase reporter gene activity using MDA-kb2 cells against Tox21 10K library compounds is a confirmation study on agonist mode screening in the presence of AR-antagonist compound (Nilutamide) at 3.0uM final concentration. The cytotoxicity of the compounds was tested in parallel by measuring the cell viability using CellTiter-Fluor assay system (Promega, Madison, WI) in the same wells.\nTox21 Assay Protocol Summary:\nMDA-kb2 cells (cells cultured without CO2) were dispensed at 3,000 cells/well in 4uL of culture medium into white wall/solid-bottom 1536-well plates (Corning Life Sciences, Corning, NY) using a Multidrop Combi (Thermo Fisher Scientific Inc., Waltham, MA) dispenser. The assay plates were incubated at 37C and 0% CO2 for 5hr. One uL of 3.0uM (final concentration) Nilutamide or assay buffer was added using two separate tips of Flying Reagent Dispenser (FRD, Aurora Discovery, San Diego, CA). Then 23nL of compounds dissolved in DMSO at 15 concentrations and positive controls were transferred to the assay plates using a Pintool station (Wako, San Diego, CA). The assay plates were incubated at 37C and 0% CO2 for 16 hr. After 15hr incubation at 37C, 1uL/well CellTiter-Fluor reagent (Promega Corporation) was added to each well of the assay plates using FRD. After 1hr incubation at 37C and 0% CO2, the fluorescence signal was measured using a ViewLux plate reader (PerkinElmer, Shelton, CT)."}
{"smiles": "c1ccc2c(c1)CCc1ccccc1N2", "Potency": "inactive"}
{"smiles": "COC(=O)CS", "Potency": "inactive"}
{"smiles": "C1C[C@@H]2[C@H]3CC[C@H](C3)[C@@H]2C1", "Potency": "inactive"}
{"smiles": "C=C(C)C(=O)OCCOCCOC(=O)C(=C)C", "Potency": "inactive"}
{"smiles": "O=c1cc(-c2ccccc2)oc2cc(O)cc(O)c12", "Potency": "48.6 µM (active)"}
{"smiles": "Cc1ccc(Cl)c(Nc2ccccc2C(=O)O)c1Cl", "Potency": "inactive"}
{"smiles": "CCn1cc(C(=O)O)c(=O)c2cc(F)c(N3CCNCC3)cc21", "Potency": "inactive"}
{"smiles": "CCc1ccccc1", "Potency": "inactive"}
{"smiles": "C[C@@]12CCC[C@H]1[C@@H]1CC[C@H]3C[C@@H](O)CC[C@]3(C)[C@H]1CC2", "Potency": "inactive"}
{"smiles": "O=c1[nH]c2ccc(Cl)cc2o1", "Potency": "inactive"}
{"smiles": "CC(C)c1nc(CN(C)C(=O)N[C@H](C(=O)N[C@@H](Cc2ccccc2)C[C@H](O)[C@H](Cc2ccccc2)NC(=O)OCc2cncs2)C(C)C)cs1", "Potency": "inactive"}
{"smiles": "CC(C)(c1ccccc1)c1ccccc1", "Potency": "inactive"}
{"smiles": "C[C@]1(Cn2ccnn2)[C@H](C(=O)O)N2C(=O)C[C@H]2S1(=O)=O", "Potency": "inactive"}
{"smiles": "CNC(=O)c1cnn(-c2nc(N)c3ncn([C@@H]4O[C@H](CO)[C@@H](O)[C@H]4O)c3n2)c1", "Potency": "inactive"}
{"smiles": "C=C(C)C(=O)OCCCCCCCCCCCCC", "Potency": "inactive"}
{"smiles": "CCOc1ccc(Cc2nccc3cc(OCC)c(OCC)cc23)cc1OCC", "Potency": "29.8 µM (active)"}
{"smiles": "CCCCCC[C@@H](O)C/C=C\\CCCCCCCC(=O)O", "Potency": "inactive"}
{"smiles": "CC(=O)OCCN(CCOC(C)=O)c1ccc(N=Nc2ccc([N+](=O)[O-])cc2C#N)cc1", "Potency": "54.5 µM (active)"}
{"smiles": "CCCCCCC(C)(C)C(=O)O", "Potency": "inactive"}
{"smiles": "COc1cc(Nc2c(C#N)cnc3cc(OCCCN4CCN(C)CC4)c(OC)cc23)c(Cl)cc1Cl", "Potency": "29.8 µM (active)"}
{"smiles": "CN1C(=O)c2ccccc2C1=O", "Potency": "inactive"}
{"smiles": "CCC(C)(C)OC", "Potency": "inactive"}
{"smiles": "C1COC1", "Potency": "inactive"}
{"smiles": "CCCCOc1ccc(OCCCN2CCOCC2)cc1", "Potency": "inactive"}
{"smiles": "CC1(C)S[C@@H]2[C@H](NC(=O)C(c3ccccc3)S(=O)(=O)O)C(=O)N2[C@H]1C(=O)O", "note": "(stereo not given in full)", "Potency": "inactive"}
{"smiles": "CC(=O)OCC(=O)NCCCOc1cccc(CN2CCCCC2)c1", "Potency": "inactive"}
{"smiles": "CC(C)C(O)(c1ccc(OC(F)(F)F)cc1)c1cncnc1", "note": "(stereo not given)", "Potency": "inactive"}
{"smiles": "C[C@@H]1CC(=O)NN=C1c1ccc(NN=C(C#N)C#N)cc1", "Potency": "23.7 µM (active) and 13.3 µM (active)"}
{"smiles": "O=C(Nc1cccc2c(=O)cc(-c3nn[nH]n3)oc12)c1ccc(OCCCCc2ccccc2)cc1", "Potency": "inactive"}
{"smiles": "CCCCCC[C@@H](O)C/C=C\\CCCCCCCC(=O)OCC(O)CO", "note": "(stereo not given in full)", "Potency": "inactive"}
{"smiles": "O=C(O)CCc1nc(-c2ccccc2)c(-c2ccccc2)o1", "Potency": "inactive"}
{"smiles": "C=C(C)[C@@H]1CCC2=CCC[C@@H](C)[C@]2(C)C1", "Potency": "inactive"}
{"smiles": "O=c1cc(-c2ccccc2)oc2ccc3ccccc3c12", "Potency": "inactive"}
{"smiles": "O=C1C(=O)c2ccccc2C(O)=C1C1CCC(c2ccc(Cl)cc2)CC1", "note": "(stereo not given)", "Potency": "23.7 µM (active)"}
{"smiles": "CCOC(=O)c1ccc(I)cc1", "Potency": "inactive"}
{"smiles": "CCCCCCCCC(CCCCCC)C(=O)O", "note": "(stereo not given)", "Potency": "inactive"}
{"smiles": "CC(C)(C)C(=O)C(=O)O", "Potency": "inactive"}
{"smiles": "CN1CCCN=C1COC(=O)C(O)(c1ccccc1)C1CCCCC1", "note": "(stereo not given)", "Potency": "inactive"}
{"smiles": "c1ccc2sc(SN(C3CCCCC3)C3CCCCC3)nc2c1", "Potency": "inactive"}
{"smiles": "CCOC(=O)OC(C)OC(=O)[C@@H]1N2C(=O)[C@@H](NC(=O)[C@H](N)c3ccccc3)[C@H]2SC1(C)C", "note": "(stereo not given in full)", "Potency": "inactive"}
